Reference: PubChem BioAssay (NCI)
Values joined by “and” are separate entries in the source; they are usually repeats but may differ in a detail not shown here. Equal values may be shown once. The panel holds about 79,000 compounds, 15% with a hit somewhere; the sample as a whole holds those more often. The source holds several records for some structures; these can differ, active in one and inactive in another. Active and inactive are the calls of the source. Rule as the data show it: active = growth inhibition above about 70%; inactive = the rest. *1 amine or outer side, *2 acyl side, *3 side chain or, on linkers, in order; H or OH if unused. Where a SMILES comes first, the peptide text is derived from it. [ ]: non-standard residue; d: D form. X2 = CC[C@H](C)[C@H](OC(=O)[C@@H](C)[C@@H](CC)N[*:1])C(=O)[*:2]; X3 = C[C@H](N[*:1])C(=O)C(C)(C)C(=O)[*:2]; NMeY = CN[C@@H](Cc1ccc(O)cc1)C(=O)O; NMeL = CN[C@@H](CC(C)C)C(=O)O; NMeV = CN[C@H](C(=O)O)C(C)C

Columns and labels:
[1] = NCI Yeast Anticancer Drug Screen. Data for the rad50 strain (AID 155);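 also: 0% = growth of vehicle-only cultures of the same strain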; details: S. cerevisiae rad50 strain growth inhibition, stronger effect = higher value
Summary of the method: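 Vehicle-treated cultures provide the reference for the growth inhibition reported for compound-exposed, repair-deficient yeast.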

[2] = NCI Yeast Anticancer Drug Screen. Data for the mec2-1 strain (AID 157); details: S. cerevisiae mec2-1 strain, stronger effect = higher value
Summary of the method: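 mec2-1 yeast strain, carrying an alteration in DNA damage repair or cell cycle control, was exposed to compounds; growth inhibition was measured relative to vehicle-treated controls.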

[3] = NCI Yeast Anticancer Drug Screen. Data for the sgs1 mgt1 strain (AID 161);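 also: 0% = growth of cultures given vehicle only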; details: S. cerevisiae sgs1 mgt1 strain, stronger effect = higher value
Summary of the method: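 Yeast cells carrying a defined DNA-repair defect were exposed to test compounds. Growth inhibition was measured relative to vehicle-treated controls.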

[4] = NCI Yeast Anticancer Drug Screen. Data for the cln2 rad14 strain (AID 165);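 also: 0% = growth equal to vehicle treated cultures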; details: S. cerevisiae cln2 rad14 strain, stronger effect = higher value
Summary of the method: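 Yeast carrying cln2 and rad14 alterations (cell cycle control and DNA damage repair) were exposed to compounds. Growth inhibition was measured against vehicle-treated controls.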

[5] = NCI Yeast Anticancer Drug Screen. Data for the bub3 strain (AID 167); details: S. cerevisiae bub3 mutant strain, stronger effect = higher value
Summary of the method: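 Mutant yeast screening strain plus compound; vehicle-treated cultures serve as the 0% inhibition reference.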

[6] = NCI Yeast Anticancer Drug Screen. Data for the mlh1 rad18 strain (AID 175); details: S. cerevisiae mlh1 rad18 strain growth inhibition, stronger effect = higher value
Summary of the method: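 Growth inhibition of the yeast strain was measured after compound exposure and expressed relative to vehicle-treated controls. The strain carries defined defects in DNA damage repair.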

[7] = at 5.0 µM (retest, dose inferred, filed as 0.5)
[8] = at 50.0 µM (retest, dose inferred, filed as 5.0)

| Structure (SMILES) | growth inhibition [1, 7] | growth inhibition [1, 8] | growth inhibition ([1]; at 50.0 µM) | growth inhibition [2, 7] | growth inhibition [2, 8] | growth inhibition ([2]; at 50.0 µM) | growth inhibition [3, 7] | growth inhibition [3, 8] | growth inhibition ([3]; at 50.0 µM) | growth inhibition [4, 7] | growth inhibition [4, 8] | growth inhibition ([4]; at 50.0 µM) | growth inhibition [5, 7] | growth inhibition [5, 8] | growth inhibition ([5]; at 50.0 µM) | growth inhibition [6, 7] | growth inhibition [6, 8] | growth inhibition ([6]; at 50.0 µM) |
| --- | --- | --- | --- | --- | --- | --- | --- | --- | --- | --- | --- | --- | --- | --- | --- | --- | --- | --- |
| C[CH2][Pb]([CH2]C)([CH2]C)[n]1cnc2ccccc21 | 4% (inactive) | 87% (active) | 66% (inactive) | 2% (inactive) | 98% (active) | 74% (active) | 5% (inactive) | 97% (active) | 82.2% (active) | -3% (inactive) | 62% (inactive) | 41.8% (inactive) | 2% (inactive) | 97% (active) | 80.3% (active) | 4% (inactive) | 98% (active) | 79% (active) |
| C[C@]12Cc3conc3C(O)=C1CC[C@@H]1C2CC[C@@]2(C)C1CC[C@@H]2O (stereo partly specified) | 2% (inactive) | 5% (inactive) | 81.3% (active) | 0% (inactive) | 0% (inactive) | 63.5% (inactive) | 1% (inactive) | 35% (inactive) | 57.1% (inactive) | 1% (inactive) | 24% (inactive) | 55.2% (inactive) | -49% (inactive) | 3% (inactive) | 71.2% (active) | -1% (inactive) | 15% (inactive) | 78.2% (active) |
| CC12CCC(O)CC1=CCC1C2CCC2(C)C(NC(=O)C3CCCN3C(=O)CN(CCCl)CCCl)CCC12 (stereo unspecified) | -5% (inactive) | 56% (inactive) | 79% (active) | -4% (inactive) | 46% (inactive) | 72.5% (active) | 1% (inactive) | 80% (active) | 91.5% (active) | -5% (inactive) | 34% (inactive) | 63.2% (inactive) | -6% (inactive) | 38% (inactive) | 64.8% (inactive) | 12% (inactive) | 76% (active) | 86.8% (active) |
| CCC1(O)C(=O)OCc2c1cc(C)[nH]c2=O (stereo unspecified) | -124% (inactive) | -25% (inactive) | 0.75% (inactive) | -42% (inactive) | -45% (inactive) | 0.1% (inactive) | -57% (inactive) | -45% (inactive) | -5.5% (inactive) | -62% (inactive) | -64% (inactive) | 23.9% (inactive) | -75% (inactive) | -56% (inactive) | 4.45% (inactive) | -157% (inactive) | -85% (inactive) | 4.95% (inactive) |
| c1ccc2c(c1)[nH]c1c2cc[n+]2cc3c(cc12)CCCC3 | 30% (inactive) and 19% (inactive) | 79% (active) and 97% (active) | 89.2% (active) and 91.5% (active) | 51% (inactive) and 19% (inactive) | 85% (active) and 97% (active) | 89.6% (active) and 91.6% (active) | 45% (inactive) and 26% (inactive) | 97% (active) and 98% (active) | 91.9% (active) | 55% (inactive) and 26% (inactive) | 97% (active) and 89% (active) | 83.2% (active) | 68% (inactive) and 33% (inactive) | 96% (active) and 98% (active) | 91.3% (active) | 29% (inactive) and 27% (inactive) | 89% (active) and 98% (active) | 88.7% (active) and 86.2% (active) |
| Brc1ccc(N2C[N+](c3ccc(Br)cc3)=NC(c3ccccc3)=N2)cc1 | 23% (inactive) | 94% (active) | 97.5% (active) and 18.3% (inactive) | -2% (inactive) | 96% (active) | 97.8% (active) and -1.3% (inactive) | 6% (inactive) | 92% (active) | 98.5% (active) and 10.9% (inactive) | 16% (inactive) | 98% (active) | 98.5% (active) and 10.1% (inactive) | 2% (inactive) | 99% (active) | 98.5% (active) and -3.05% (inactive) | 9% (inactive) | 97% (active) | 98.3% (active) and 13.1% (inactive) |
| CC[C@H](C)[C@@H]1OC(=O)[C@@H](C)[C@@H](CC)NC(=O)[C@H](C)NC(=O)C(C)(C)C(=O)[C@H](C)NC(=O)[C@H](Cc2ccc(OC)cc2)N(C)C(=O)[C@H](C(C)C)N(C)C(=O)CNC(=O)[C@H](CC(C)C)N(C)C(=O)CNC1=O (cyclo(A[X2]G[NMeL]G[NMeV][NMeY](Me)[X3])) | 99% (active) | 99% (active) | 92% (active) | 99% (active) | 99% (active) | 94% (active) | 99% (active) | 99% (active) | 93% (active) | 98% (active) | 98% (active) | 91% (active) | 99% (active) | 98% (active) | 92.7% (active) | 96% (active) | 97% (active) | 90.2% (active) |
| FC(F)(F)C1(C(F)(F)F)O[Te]2(OC1(C(F)(F)F)C(F)(F)F)OC(C(F)(F)F)(C(F)(F)F)C(C(F)(F)F)(C(F)(F)F)O2 | 10% (inactive) | 79% (active) | 63.7% (inactive) | 10% (inactive) | 89% (active) | 96.3% (active) | 23% (inactive) | 86% (active) | 95.5% (active) | 14% (inactive) | 84% (active) | 90.2% (active) | 20% (inactive) | 96% (active) | 89.2% (active) | 11% (inactive) | 91% (active) | 92% (active) |
| FC(F)(F)c1cccc(CCl)c1 | -1% (inactive) | 3% (inactive) | 24.8% (inactive) | 0% (inactive) | 1% (inactive) | -5.7% (inactive) | -1% (inactive) | 1% (inactive) | -17.4% (inactive) | -5% (inactive) | -6% (inactive) | -20.2% (inactive) | -3% (inactive) | 7% (inactive) | -8.25% (inactive) | -2% (inactive) | 4% (inactive) | 38.5% (inactive) |
| CC1(O)CC([CH2][Hg][I])OC([CH2][Hg][I])C1 (stereo unspecified) | 99% (active) | 99% (active) | 96.3% (active) | 99% (active) | 99% (active) | 98.3% (active) | 100% (active) | 99% (active) | 96% (active) | 99% (active) | 98% (active) | 98% (active) | 99% (active) | 98% (active) | 98.6% (active) | 99% (active) | 99% (active) | 91.6% (active) |
| N=C(N)c1ccccc1 | 12% (inactive) | 79% (active) | -2.25% (inactive) and 80.2% (active) | -1% (inactive) | 20% (inactive) | 5.4% (inactive) and 2.1% (inactive) | 2% (inactive) | 23% (inactive) | -1.6% (inactive) and 17.9% (inactive) | 6% (inactive) | 13% (inactive) | -0.6% (inactive) and 49.5% (inactive) | -2% (inactive) | 8% (inactive) | 6.9% (inactive) and 25.4% (inactive) | -2% (inactive) | 22% (inactive) | -14.5% (inactive) and 46.6% (inactive) |
| CC1=C2C(=O)[C@H]3[C@@H](CC=C4C[C@@H](O)CC[C@@]43C)[C@@H]2CC[C@]12O[C@@H]1C[C@H](C)CN[C@H]1[C@H]2C | 8% (inactive) and 2% (inactive) | 85% (active) and 81% (active) | 90.5% (active) and 85.8% (active) | 18% (inactive) and 3% (inactive) | 96% (active) and 83% (active) | 96.7% (active) and 90.8% (active) | 11% (inactive) and 5% (inactive) | 84% (active) and 91% (active) | 97% (active) and 87% (active) | -27% (inactive) and -9% (inactive) | 87% (active) and 60% (inactive) | 84.2% (active) and 81% (active) | 22% (inactive) and 17% (inactive) | 91% (active) and 90% (active) | 97.5% (active) and 88.5% (active) | 10% (inactive) and 5% (inactive) | 95% (active) and 89% (active) | 90.7% (active) and 87.4% (active) |
| CC(C)C1(NC(=O)C2C=C3c4cccc5[nH]cc(c45)CC3N(C)C2)OC2(O)C3CCCN3C(=O)C(Cc3ccccc3)N2C1=O (stereo unspecified) | 0% (inactive) | 94% (active) | 96.2% (active) | -47% (inactive) | 92% (active) | 97.1% (active) | -2% (inactive) | 89% (active) | 98.2% (active) | -8% (inactive) | 95% (active) | 94.5% (active) | -4% (inactive) | 95% (active) | 96.8% (active) | -2% (inactive) | 97% (active) | 97% (active) |
| c1ccc([Te][Te]c2ccccc2)cc1 | 62% (inactive) | 90% (active) | 17.6% (inactive) | 22% (inactive) | 68% (inactive) | 36.2% (inactive) | 40% (inactive) | 79% (active) | 75% (active) | 49% (inactive) | 63% (inactive) | 71.2% (active) | 52% (inactive) | 68% (inactive) | 41.5% (inactive) | 56% (inactive) | 88% (active) | 86% (active) |
| Cc1cc(NCc2ccccc2)c2ccccc2[n+]1CCCCCCCCCC[n+]1c(C)cc(NCc2ccccc2)c2ccccc21 | 99% (active) | 99% (active) | 90.8% (active) | 100% (active) | 99% (active) | 92.2% (active) | 99% (active) | 99% (active) | 92% (active) | 98% (active) | 99% (active) | 91.1% (active) | 99% (active) | 99% (active) | 89.1% (active) | 97% (active) | 98% (active) | 86.2% (active) |
| CCOC(=O)C(/N=N\c1nn[nH]n1)/N=N/c1ncn[nH]1 (stereo unspecified) | -7% (inactive) | -8% (inactive) | 97.7% (active) | -28% (inactive) | -6% (inactive) | 99.5% (active) | -6% (inactive) | -1% (inactive) | 73.2% (active) | -2% (inactive) | -10% (inactive) | 93.2% (active) | -6% (inactive) | -3% (inactive) | 98.8% (active) | -7% (inactive) | -5% (inactive) | 99.2% (active) |
| CCOP(=O)(OCC)/C(C#N)=C/c1cccc(Cl)c1 | 1% (inactive) | 94% (active) | 90.5% (active) | -1% (inactive) | 96% (active) | 91.8% (active) | 5% (inactive) | 94% (active) | 90.8% (active) | 14% (inactive) | 94% (active) | 88.2% (active) | -6% (inactive) | 96% (active) | 89.8% (active) | 6% (inactive) | 96% (active) | 89.3% (active) |
